# Experimental data reported in PubChem BioAssay (NCI).
# Compounds without any hit were thinned out: in the full panel of roughly 83,000, 20% have a hit.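 Compound tested at a single concentration for 48 hours in 96-well plates; a percent growth value below 10 was scored as active.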 Values without a mark were called inactive. Calls of active or inactive are those of the source.
# Assays:
# Assay in all cases: NCI-60 one-dose screen, 48 h (100 = growth as untreated, 0 = no growth, -100 = all killed)
# Conditions in all cases: 10 µM unless noted
# SK-MEL-2 melanoma = test system: SK-MEL-2 melanoma
# EKVX NSCLC = test system: EKVX NSCLC
# SN12C renal = test system: SN12C renal
# UO-31 renal = test system: UO-31 renal
# TK-10 renal = test system: TK-10 renal
# ACHN renal = test system: ACHN renal
# CAKI-1 renal = test system: CAKI-1 renal
# A498 renal = test system: A498 renal
# CCRF-CEM leukemia = test system: CCRF-CEM leukemia
# MOLT-4 leukemia = test system: MOLT-4 leukemia
# SR leukemia = test system: SR leukemia
# RPMI-8226 leukemia = test system: RPMI-8226 leukemia
# OVCAR-8 ovarian = test system: OVCAR-8 ovarian
# OVCAR-5 ovarian = test system: OVCAR-5 ovarian
# OVCAR-4 ovarian = test system: OVCAR-4 ovarian
# SK-OV-3 ovarian = test system: SK-OV-3 ovarian
# IGROV1 ovarian = test system: IGROV1 ovarian
# OVCAR-3 ovarian = test system: OVCAR-3 ovarian
# HS 578T breast = test system: HS 578T breast
# NCI/ADR-RES ovarian = test system: NCI/ADR-RES ovarian
Structure (SMILES),growth (SK-MEL-2 melanoma),growth (EKVX NSCLC),growth (SN12C renal),growth (UO-31 renal),growth (TK-10 renal),growth (ACHN renal),growth (CAKI-1 renal),growth (A498 renal),growth (CCRF-CEM leukemia),growth (MOLT-4 leukemia),growth (SR leukemia),growth (RPMI-8226 leukemia),growth (OVCAR-8 ovarian),growth (OVCAR-5 ovarian),growth (OVCAR-4 ovarian),growth (SK-OV-3 ovarian),growth (IGROV1 ovarian),growth (OVCAR-3 ovarian),growth (HS 578T breast),growth (NCI/ADR-RES ovarian)
Cn1c(/C=C/[N+](=O)[O-])cc2ccccc21,11.2%,46.1%,43.7%,-56.9% (active),57.7%,-29.7% (active),82.8%,-20% (active),30.1%,26.7%,-7.91% (active),-17.3% (active),10.8%,7.36% (active),94.2%,82.4%,0.609% (active),88.3%,70.2%,59.5%
Cc1c2cc[nH]c(=O)c2c(C)c2c1[nH]c1ccc(OC(=O)c3ccccc3)cc12,23.7%,19.7%,32.3%,12.9%,34%,-9.28% (active),29.1%,61.2%,29.4%,6.99% (active),4.29% (active),40.2%,28.4%,53.1%,62.5%,8.11% (active),30.6%,44.3%,19.3%,27.7%
COc1ccc2cc(Cn3cc[n+](Cc4ccc5ccccc5c4)c3)ccc2c1,-15.8% (active),50.5%,16.9%,84.4%,9.68% (active),98.8%,96%,74.7%,20.2%,17.2%,9.3% (active),1.54% (active),8.73% (active),45.6%,8.75% (active),29.8%,-9.16% (active),4.18% (active),46.3%,102%
C=CCN=C(N)SCCCCCCSC(N)=NCC=C,80.5%,98.4%,97.4%,80.6%,79.6%,106%,97.7%,79.3%,106%,81.8%,93.7%,94%,94.6%,97.5%,109%,70.4%,103%,95.9%,92.2%,104%
C#Cc1cccc(Oc2ccc(NC(=O)CCl)cc2)c1,61.8% [8.25 µM],82.3% [8.25 µM],37.6% [8.25 µM],52.8% [8.25 µM],93% [8.25 µM],70.1% [8.25 µM],36.9% [8.25 µM],102% [8.25 µM],2.35% [8.25 µM] (active),0.835% [8.25 µM] (active),13% [8.25 µM],23.9% [8.25 µM],31.4% [8.25 µM],74.3% [8.25 µM],7.96% [8.25 µM] (active),98.9% [8.25 µM],-71.6% [8.25 µM] (active),-76.8% [8.25 µM] (active),80.7% [8.25 µM],71.1% [8.25 µM]
CC/C(Cc1ccccc1)=C(\c1ccc(OCCN2CCCCCC2)cc1)c1ccc(OC(=O)NCc2ccccc2)cc1,98.9%,69.5%,66%,59.2%,91.6%,95%,93.8%,82.5%,47.5%,42.6%,-21.1% (active),30.8%,58.9%,80.9%,57%,88.6%,63.5%,89.8%,78.6%,74%
COc1ccc2c(c1)c(-c1cc(-c3cn(C)c4ccc(OC)cc34)on1)cn2C,118%,106%,106%,80.6%,126%,89.9%,92.8%,105%,91.3%,86.3%,104%,84.6%,97.5%,78.5%,112%,93.3%,87.4%,107%,90.3%,95.4%
C=C(CO)[C@@H]1CC[C@]2(COC3CCCCO3)CC[C@]3(C)[C@H](CC[C@@H]4[C@@]5(C)C=C(C=O)C(=O)C(C)(C)[C@@H]5CC[C@]43C)[C@@H]12 (stereo not given in full),-57.3% (active),-82.8% (active),-67.3% (active),-96.9% (active),-96.2% (active),-100% (active),-76% (active),-97.7% (active),-62.9% (active),-32.2% (active),-49.9% (active),-35% (active),-69% (active),-75.5% (active),-63.8% (active),-95.8% (active),-78.8% (active),-68.8% (active),-52.3% (active),-37.5% (active)
N#Cc1c(N2CCOCC2)nc(=S)[nH]c1-c1ccccc1,41.8%,56.8%,73.7%,76.9%,57.6%,73.9%,61.4%,13.7%,62.3%,73.6%,53.1%,73.6%,81.8%,71.7%,77.3%,64.4%,29.1%,66.8%,26.8%,80.9%
N=C(N)c1ccc(-c2ccc(-c3ccc(F)cc3)s2)s1,73.6%,41.4%,-50% (active),-32.6% (active),28.5%,-73.7% (active),0.453% (active),58.9%,-33.6% (active),-44.2% (active),-32.6% (active),-18.6% (active),-54.7% (active),-28.8% (active),-23.8% (active),80.5%,-27.5% (active),-57.8% (active),84.6%,-33.3% (active)
COc1ccc(NC(=O)c2ccc(C(=O)Nc3ccc(OC)cc3OC)cc2)c(OC)c1,80.4%,73.7%,65%,52.4%,69.7%,71.9%,68.1%,58.6%,90%,94.3%,87.9%,80.1%,44.5%,81.2%,88.2%,43.8%,54.7%,90.6%,39.3%,79.6%
COc1cccc(OC)c1Oc1c(-c2nc3ccccc3s2)c(C)nn1-c1ccccc1,90.6%,71.9%,82.6%,49.5%,94.7%,72.8%,44.9%,82.3%,62.9%,51.2%,6.99% (active),57.6%,72.2%,73.8%,63.4%,75.3%,46.5%,89.6%,78.3%,64.7%
C#CCn1cnc2c(Nc3cccc(NC(=O)CCl)c3)ncnc21,46%,45.3%,31.2%,46.7%,76.9%,23.4%,29.9%,78.7%,4.81% (active),4.44% (active),9.78% (active),10.4%,50%,43.7%,26.9%,49.6%,7.54% (active),31.6%,50%,49.1%
Cn1ncc2ccc(-c3nc(-c4ccccc4)[nH]c3-c3n[nH]c(=O)n3C3CC3)cc21,101%,96%,101%,93.1%,103%,97%,94.8%,48.7%,96.4%,93.5%,82.9%,94%,99%,98%,93.6%,94.5%,111%,107%,100%,107%
Nc1nc(C(=O)N/N=C/c2ccc(N3CCOCC3)cc2)nn1-c1ccc(S(N)(=O)=O)cc1,104%,101%,103%,85.4%,94.4%,109%,89.8%,107%,112%,123%,104%,102%,101%,114%,99.7%,111%,94%,104%,104%,102%
O=C(N/N=C/c1ccc([N+](=O)[O-])cc1)c1ccc2nc(-c3ccc(Cl)cc3)[nH]c2c1,66.7%,49%,19.6%,42.6%,89.8%,32.3%,42.7%,-0.501% (active),9.87% (active),4.24% (active),-8.49% (active),10.8%,21.6%,53.2%,23%,60.5%,19.1%,11.3%,36.8%,77.3%
